Among the data in PubChem BioAssay AID652016 (National Center for Advancing Translational Sciences (NCATS), 2013) are Potency values, retold here.

Results filed as inconclusive are left out. Entries that show only a call come without a potency. Calls of active or inactive are those of the source. The call rests on the fitted dose curve; in most records, active means well fitted inhibition curve with a large enough effect; inconclusive means small, poorly fitted or top-dose-only effect; inactive means flat fitted curve, though single readings scatter.
Potency means the concentration at half of the fitted maximal effect.

The target of this experiment is Luciferin 4-monooxygenase (Photinus pyralis) (UniProt P08659). The experiment can be described thus: qHTS Assay for Inhibitors of Firefly Luciferase from the GSK Published Protein Kinase Inhibitor Set. Conditions: purified firefly luciferase, luminescence inhibition; series mostly up to 57.5 µM. The method in brief: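 Enzyme-level luminescence assay: compounds titrated (about 60uM down to 300pM) into substrate buffer (10uM ATP, 10uM D-luciferin, pH 7.5 Tris acetate with Mg, Tween-20, BSA), then 10nM firefly luciferase added; read after ~5 min.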
Chain of Luciferin 4-monooxygenase (Photinus pyralis) (P08659 whole entry, looked up): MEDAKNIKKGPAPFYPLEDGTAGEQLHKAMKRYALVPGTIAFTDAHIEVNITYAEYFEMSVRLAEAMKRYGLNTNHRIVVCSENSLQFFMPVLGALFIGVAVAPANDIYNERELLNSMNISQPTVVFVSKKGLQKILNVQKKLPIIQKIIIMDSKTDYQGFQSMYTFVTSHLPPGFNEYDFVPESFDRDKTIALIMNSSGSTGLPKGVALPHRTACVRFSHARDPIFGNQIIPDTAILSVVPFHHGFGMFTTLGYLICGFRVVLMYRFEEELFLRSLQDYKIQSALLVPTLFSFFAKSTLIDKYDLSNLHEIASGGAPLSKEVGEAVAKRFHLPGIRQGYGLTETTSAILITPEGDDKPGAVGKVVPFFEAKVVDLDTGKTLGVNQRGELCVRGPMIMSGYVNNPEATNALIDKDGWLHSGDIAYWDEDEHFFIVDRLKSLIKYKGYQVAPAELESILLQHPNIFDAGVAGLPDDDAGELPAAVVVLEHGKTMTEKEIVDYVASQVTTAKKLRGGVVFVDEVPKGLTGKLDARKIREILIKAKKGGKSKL
(qHTS replaces the single test concentration by a dilution series.)
`Fc1ccc(Nc2nccc(-c3c(-c4ccc(C(F)(F)F)cc4)nn4ncccc34)n2)cc1F`: the Potency entry is “inactive”.
In the case of `O=C(Nc1n[nH]c2nc(-c3ccco3)ccc12)C1CC1`, the Potency result is “inactive”.
For the compound `Oc1[nH]c2ccccc2c1C=Nc1ccc(-n2cncn2)cc1`, the Potency was 18.3 µM (active).
With `COc1cc2ncnc(Nc3ccc4c(cnn4Cc4ccccc4)c3)c2cc1OC` the entry was “inactive”; with `Fc1ccc(-c2nn3ccccc3c2-c2ccncc2)cc1`, 1.16 µM (active).
With `COc1cc2ncnc(Nc3ccc(C)c(O)c3)c2cc1OC` the entry was “inactive”; with `NS(=O)(=O)c1ccc(N=Nc2c(O)[nH]c3ccc(C(=O)NCCc4cnc[nH]4)cc23)cc1`, “inactive”; with `CCS(=O)(=O)c1ccc(OC)c(Nc2nccc(N(C)c3ccc4c(C)[nH]nc4c3)n2)c1`, “inactive”.
In the case of `Cc1ccc2c(-c3ccnc(Nc4ccc5c(c4)OCCO5)n3)c(-c3ccc(C(F)(F)F)cc3)nn2n1` it was “inactive”.
On to `CS(=O)(=O)c1ccc(Oc2nccc(-c3c(-c4ccc(F)cc4)ncn3C3CCNCC3)n2)cc1`, for which the Potency result is “inactive”.
On to `CCS(=O)(=O)c1ccc(OC)c(Nc2ncc(-c3cccc(C(C)=O)c3)o2)c1`, for which the Potency result was “inactive”.
Regarding `COc1ccc2cc(-c3c(-c4ccncc4)nc(-c4ccc(S(C)=O)cc4C)n3C)ccc2c1` (stereo not drawn), the Potency entry was “inactive”.
In the case of `CCn1c(-c2nonc2N)nc2ccc(F)cc21` it was “inactive”.
In the case of `COc1cc(Nc2ncc3c(C)nc(-c4cccc(C(F)(F)F)c4)n3n2)cc(OC)c1OC`, the Potency entry is “inactive”.
As for `NC(=O)c1sc(-n2cnc3cc(C(F)(F)F)ccc32)cc1OCc1ccccc1Br`, the Potency result is “inactive”.
With `c1ccc(-c2nc3n(c2-c2ccc4c(c2)OCO4)CCC3)nc1` the entry was “inactive”; with `CN(C)c1ccc2[nH]c(O)c(C=Nc3ccc(S(N)(=O)=O)cc3)c2c1`, “inactive”.
Take `CCn1c(-c2nonc2N)nc2cnc(Oc3cccc(NC(=O)c4ccc(OCCN5CCOCC5)cc4)c3)cc21`: the Potency result was “inactive”.
With `COc1ccc2ncn(-c3cc(OC(C)c4ccccc4C(F)(F)F)c(C(N)=O)s3)c2c1` (stereo not drawn) the entry was “inactive”; with `NS(=O)(=O)c1ccc(N=Nc2c(O)[nH]c3cccc(CCc4ccncc4)c23)cc1`, “inactive”.
Turning to `NS(=O)(=O)c1ccc(Nc2cc(-c3ccc(O)c(F)c3)[nH]n2)cc1`, the Potency entry is “inactive”.
`N#Cc1c(NC(=O)c2ccccc2F)sc2c1CCCC2`: the Potency was 0.819 µM (active).
In the case of `CC(=O)Nc1cccc(C#Cc2cncnc2Nc2ccc(OCc3cccc(F)c3)c(Cl)c2)n1`, the Potency result is “inactive”.
In the case of `NC(=O)c1cccc(Nc2nccc(Nc3cccc4[nH]ncc34)n2)c1` it was 13 µM (active); in that of `COc1cc(C)c(NC(=O)CN(C)C)cc1Nc1nc(Nc2cccc(F)c2C(N)=O)c2cc[nH]c2n1`, “inactive”; in that of `Nc1nc(-c2ccccn2)c(-c2ccc3ncccc3n2)s1`, 32.6 µM (active).
On to `CN1CCN(CCCNc2nc3ccc(Oc4ccc(NC(=O)Nc5cc(C(F)(F)F)ccc5F)cc4)cc3[nH]2)CC1`, for which the Potency result was “inactive”.
For `Nc1ncnc2occ(-c3ccc(NC(=O)Nc4cc(C(F)(F)F)ccc4F)cc3)c12`, the Potency result was “inactive”.
In the case of `O=C1Nc2ccccc2C1=C1CCc2cc(O)ccc21` it was 5.17 µM (active); in that of `CS(=O)(=O)CCNCc1nc(-c2ccc3ncnc(Nc4ccc(OCc5cccc(C(F)(F)F)c5)cc4)c3c2)cs1`, “inactive”.
With `NS(=O)(=O)c1ccc(N=Nc2c(O)[nH]c3ccc(C(=O)NCc4ccncc4)cc23)cc1` the entry was “inactive”; with `CN1CCC(n2cnc(-c3ccc(F)cc3)c2-c2ccnc(Nc3ccccc3)n2)CC1`, “inactive”.
With `COc1cc2c(cc1Nc1nc(Nc3ccsc3C(N)=O)c3cc[nH]c3n1)N(C(=O)CN(C)C)CCC2(C)C`, the Potency entry is “inactive”.
